We go through 4 molecules from PubChem BioAssay (EPA / NIEHS).

Assay [1] in a line: ATG_GLI_CIS: Attagene CIS-FACTORIAL HepG2 Assay for human Zinc Finger Protein GLI1 (AID 2282945). As to conditions: HepG2, Attagene cis-factorial reporter mRNA, GLI element; actives raise or lower the signal. In outline:
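HepG2 cells transiently transfected with cis-promoter multiplexed reporter units report endogenous transcription factor activity. After 24 h chemical exposure, reporter mRNA was quantified by RT-PCR, 6-FAM labelling, HpaI digestion and capillary electrophoresis, with bidirectional fitting against DMSO.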

The target in assay [2] is Bile acid receptor (Homo sapiens) (UniProt Q96RI1). Nature of the assay: ATG_IR1_CIS: Attagene CIS-FACTORIAL HepG2 Assay for human Nuclear Receptor Subfamily 1 Group H Member 4 (NR1H4), IR1 submotif (AID 2282946). As to conditions: IR1 reporter transcription, actives raise or lower the signal. The method in brief:
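Transient MRTU transfection, HepG2; 24 h dosing; RNA → RT-PCR → 6-FAM primer extension → HpaI digest → capillary electrophoresis fluorescence. Gain/loss of signal fitted relative to DMSO.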

Assay [3] in a line: ATG_GRE_CIS: Attagene CIS-FACTORIAL HepG2 Assay for human Glucocorticoid Response Elements (GRE) (AID 2282947). As to conditions: HepG2 GRE cis-reporter, Attagene multiplex mRNA; actives raise or lower the signal. The method in brief:
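HepG2 cells transiently transfected with multiple cis-promoter reporter units measure endogenous TF activity; 24 h compound exposure. Reporter mRNA quantified by RT-PCR, FAM labelling, HpaI digestion and capillary electrophoresis; bidirectional fit vs DMSO baseline.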

Assay [4] in a line: ATG_ISRE_CIS: Attagene CIS-FACTORIAL HepG2 Assay for human Interferon Regulatory Factor 1 (IRF1) binding to an Interferon-Stimulated Response Element (ISRE) (AID 2282948). Particulars: HepG2 ISRE cis-reporter (Attagene), mRNA transcription readout; actives raise or lower the signal. The method in brief:
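Transiently transfected HepG2 cells carrying cis-element reporter units, dosed 24 hours. Reporter mRNA quantified by RT-PCR, fluorescent primer extension, HpaI digestion and capillary electrophoresis. Bidirectional fitting relative to DMSO.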

The nature of assay [5]: ATG_M_32_CIS: Attagene CIS-FACTORIAL HepG2 Assay for M32 Transcription Factor (Internal Marker) (AID 2282949).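 Also: background control marker of the multiplexed CIS panel rather than a real target.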 Particulars: HepG2 Attagene cis-factorial M32 reporter, mRNA; actives raise or lower the signal. In outline: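 Internal background marker read-out: RT-PCR/capillary electrophoresis fluorescence of reporter transcripts from transiently transfected HepG2 cells after 24 h chemical exposure. Activity fitted bidirectionally relative to DMSO negative control.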

Assay [6] in a line: ATG_M_06_CIS: Attagene CIS-FACTORIAL HepG2 Assay for M06 Transcription Factor (Internal Marker) (AID 2282950). Particulars: HepG2 Attagene CIS-FACTORIAL M06 internal marker reporter; actives raise or lower the signal. In outline: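 Fluorescence-labelled RT-PCR products from cis-promoter reporter units, cut with HpaI and resolved by capillary electrophoresis, give the signal. Cells are human HepG2, dosed for 24 h. Serves as background control, fitted relative to DMSO.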

The target in assay [7] is Hypoxia-inducible factor 1-alpha (Homo sapiens) (UniProt Q16665). Briefly: ATG_HIF1a_CIS: Attagene CIS-FACTORIAL HepG2 Assay for human Hypoxia Inducible Factor 1 (HIF1A) (AID 2282951). As to conditions: HepG2 Attagene cis-factorial HIF1a reporter transcription; actives raise or lower the signal. The method in brief:
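Transient MRTU transfection of human HepG2 liver cells, 24 h compound treatment, then total RNA isolation, oligo(dT) reverse transcription, PCR amplification, fluorescent labelling and capillary electrophoresis of reporter fragments. Gain or loss relative to DMSO.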

For assay [8], the target named is Hepatocyte nuclear factor 6 (Homo sapiens) (UniProt Q9UBC0). Nature of the assay: ATG_HNF6_CIS: Attagene CIS-FACTORIAL HepG2 Assay for human Hepatocyte Nuclear Factor 6 (HNF6) (AID 2282952). As to conditions: HepG2 Attagene cis-factorial HNF6 reporter transcription; actives raise or lower the signal. The method in brief: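 HepG2 cells transiently transfected with cis-element-driven multiplexed reporter units measuring endogenous transcription factor activity. After 24 h exposure, reporter mRNA quantified by RT-PCR, FAM-labelled fragments and capillary electrophoresis; bidirectional fitting versus DMSO.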

In assay [9] the target is Heat shock factor protein 1 (Homo sapiens) (UniProt Q00613). Nature of the assay: ATG_HSE_CIS: Attagene CIS-FACTORIAL HepG2 Assay for human Heat Shock Transcription Factor 1 (HSE) (AID 2282953). As to conditions: HepG2 HSE cis-reporter, Attagene RNA transcription; actives raise or lower the signal. The method in brief:
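After a 24 h incubation with test chemical, transfected HepG2 cells were harvested for RNA; reporter transcripts were measured by RT-PCR and capillary electrophoresis. Values reflect gain or loss of signal relative to DMSO.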

In assay [10] the target is Paired box protein Pax-6 (Homo sapiens) (UniProt P26367). Nature of the assay: ATG_Pax6_CIS: Attagene CIS-FACTORIAL HepG2 Assay for human Paired Box 6 (PAX6) (AID 2282956). As to conditions: HepG2 CIS-FACTORIAL PAX6 reporter transcription, RNA readout; actives raise or lower the signal. The method in brief: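 HepG2 cells transiently transfected with cis-promoter-driven multiplexed reporter units sensing endogenous transcription factor activity; 24 h chemical exposure. Reporter mRNA quantified by RT-PCR, 6-FAM labelling, HpaI digestion and capillary electrophoresis; bidirectional fit versus DMSO baseline.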

Assay [11] is described as follows: ATG_PXRE_CIS: Attagene CIS-FACTORIAL HepG2 Assay for human Pregnane X Receptor Element (PXRE) (AID 2282957). As to conditions: HepG2 Attagene CIS-FACTORIAL PXRE reporter, mRNA; actives raise or lower the signal. The method in brief: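 HepG2 cells transiently transfected with cis-element-driven multiplexed reporter units; after 24 h chemical exposure, reporter mRNA measured by RT-PCR, 6-FAM labelling, HpaI digestion and capillary electrophoresis. Bidirectional fitting relative to DMSO.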

Assay [12] can be described thus: ATG_Sox_CIS: Attagene CIS-FACTORIAL HepG2 Assay for human SRY-box transcription factor (SOX) (AID 2282960). Particulars: HepG2 Attagene cis-factorial SOX reporter, mRNA; actives raise or lower the signal. In outline: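 Endogenous factor activity in human liver HepG2 cells carrying transfected cis-regulated reporter units. RNA taken 24 h post-dose, reverse-transcribed, PCR-amplified and sized by capillary electrophoresis. Gain or loss of signal fitted relative to DMSO.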

Assay [13] addresses Transcription factor Sp1 (Homo sapiens) (UniProt P08047). Nature of the assay: ATG_Sp1_CIS: Attagene CIS-FACTORIAL HepG2 Assay for human Specificity Protein 1 (Sp1) (AID 2282961). As to conditions: HepG2 Sp1 cis-reporter transcription, actives raise or lower the signal. The method in brief:
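Transient MRTU-transfected HepG2, 24 h compound exposure. Total RNA → oligo(dT) RT → PCR of reporter → 6-FAM primer extension → HpaI digest → CE. Endpoint fitted both directions vs DMSO.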

Assay [14] in a line: ATG_SREBP_CIS: Attagene CIS-FACTORIAL HepG2 Assay for human Sterol Regulatory Element Binding (SREBP) (AID 2282962). As to conditions: HepG2 Attagene cis-factorial SREBP reporter, mRNA; actives raise or lower the signal. The method in brief:
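HepG2 cells transiently transfected with multiplexed cis-promoter reporter units sensing endogenous transcription factors; reporter mRNA measured 24 h after dosing by RT-PCR, 6-FAM labeling, HpaI digestion and capillary electrophoresis. Bidirectional fit versus DMSO.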

The target in assay [15] is Signal transducer and activator of transcription 3 (Homo sapiens) (UniProt P40763). Briefly: ATG_STAT3_CIS: Attagene CIS-FACTORIAL HepG2 Assay for human Signal Transducer and Activator of Transcription 3 (STAT3) (AID 2282963). As to conditions: HepG2, Attagene cis-factorial STAT3 reporter transcription; actives raise or lower the signal. In outline:
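HepG2 cells transiently transfected with cis-element-driven multiple reporter transcription units; after 24 h chemical exposure, reporter mRNA measured by RT-PCR, 6-FAM primer-extension labelling, HpaI digestion and capillary electrophoresis. Bidirectional fitting versus DMSO baseline.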

Assay [16] is described as follows: ATG_TA_CIS: Attagene CIS-FACTORIAL HepG2 Assay for human TA Basal Promoter (AID 2282964). Particulars: HepG2 Attagene CIS-factorial TA basal promoter reporter; actives raise or lower the signal. In outline: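 Multiplexed mRNA reporter assay, HepG2, 24 h. Reporter cDNA amplified, 6-FAM primer-extended, HpaI-cut, CE-sized; DMSO = negative control and baseline.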

Assay [17] in a line: ATG_MRE_CIS: Attagene CIS-FACTORIAL HepG2 Assay for human Metal Responsive Element (MRE) (AID 2282954). Particulars: HepG2 MRE cis-reporter transcription, Attagene multiplex; actives raise or lower the signal. The method in brief:
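HepG2 cells transiently transfected with multiple cis-element reporter units measure endogenous MTF1-driven transcription. After 24 h compound exposure, reporter mRNA is quantified by RT-PCR with 6-FAM labelling, HpaI digestion and capillary electrophoresis; bidirectional fits versus DMSO.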

Assay [18] can be described thus: ATG_PBREM_CIS: Attagene CIS-FACTORIAL HepG2 Assay for human Phenobarbital-responsive Enhancer Module (PBREM) (AID 2282955). Particulars: HepG2 PBREM cis-reporter, Attagene multiplexed transcription; actives raise or lower the signal. The method in brief:
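Endogenous transcription factors in human liver HepG2 cells drive a PBREM cis-element reporter, whose transcript level after 24 h treatment is quantified by RT-PCR with capillary electrophoresis; activity fitted in both directions against DMSO.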

Assay [19] is described as follows: ATG_PPRE_CIS: Attagene CIS-FACTORIAL HepG2 Assay for human Peroxisome Proliferator-activated Response Element (PPRE) (AID 2282958). Particulars: HepG2 PPRE cis-element reporter, Attagene transcription factor profiling; actives raise or lower the signal. The method in brief: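 HepG2, transient MRTU transfection (cis promoter elements, endogenous TFs). 24 h dosing. RNA → oligo(dT) RT → PCR → 6-FAM primer extension → HpaI digest → CE. Bidirectional fit vs DMSO.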

A short description of assay [20]: ATG_RORE_CIS: Attagene CIS-FACTORIAL HepG2 Assay for human RAR-related Orphan Receptor Element (RORE) (AID 2282959). Particulars: HepG2 Attagene cis-factorial RORE reporter, mRNA; actives raise or lower the signal. The method in brief: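 Transient MRTU transfection of human HepG2 liver cells (FuGene 6); 24 h compound exposure; TriZol RNA, oligo(dT) RT, PCR, FAM labeling, HpaI cut, CE fragment analysis. DMSO = negative control/baseline.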

Each structure is given as a SMILES string. The source made the active and inactive calls. The calls were made as follows: active = hit-call score of the fitted dose curve at least 0.9, where 1 is the maximum; inactive = score below 0.9.

Chain of Transcription factor Sp1 (Homo sapiens) (P08047 whole entry, looked up): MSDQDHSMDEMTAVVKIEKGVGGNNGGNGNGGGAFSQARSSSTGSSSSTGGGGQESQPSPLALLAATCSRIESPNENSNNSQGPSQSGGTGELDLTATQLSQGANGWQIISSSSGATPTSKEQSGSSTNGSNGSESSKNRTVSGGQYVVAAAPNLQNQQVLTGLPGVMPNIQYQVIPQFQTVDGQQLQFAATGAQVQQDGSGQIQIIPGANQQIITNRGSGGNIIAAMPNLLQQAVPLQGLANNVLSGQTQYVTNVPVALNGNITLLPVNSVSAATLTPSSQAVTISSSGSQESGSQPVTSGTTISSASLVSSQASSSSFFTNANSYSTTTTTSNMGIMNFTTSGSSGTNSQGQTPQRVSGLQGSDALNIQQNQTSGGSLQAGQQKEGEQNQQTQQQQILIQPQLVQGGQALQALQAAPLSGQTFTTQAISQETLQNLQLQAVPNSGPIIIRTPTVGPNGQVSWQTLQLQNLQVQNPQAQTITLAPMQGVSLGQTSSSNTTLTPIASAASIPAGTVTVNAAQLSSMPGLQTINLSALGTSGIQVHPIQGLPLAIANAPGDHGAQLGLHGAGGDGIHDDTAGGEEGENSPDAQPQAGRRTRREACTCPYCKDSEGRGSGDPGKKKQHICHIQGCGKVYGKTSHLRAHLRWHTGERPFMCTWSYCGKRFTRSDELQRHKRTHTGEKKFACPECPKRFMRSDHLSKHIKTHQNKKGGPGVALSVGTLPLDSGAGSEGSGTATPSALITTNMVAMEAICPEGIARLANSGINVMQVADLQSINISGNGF
Chain of Hepatocyte nuclear factor 6 (Homo sapiens) (Q9UBC0 whole entry, looked up, the tested form may be a part): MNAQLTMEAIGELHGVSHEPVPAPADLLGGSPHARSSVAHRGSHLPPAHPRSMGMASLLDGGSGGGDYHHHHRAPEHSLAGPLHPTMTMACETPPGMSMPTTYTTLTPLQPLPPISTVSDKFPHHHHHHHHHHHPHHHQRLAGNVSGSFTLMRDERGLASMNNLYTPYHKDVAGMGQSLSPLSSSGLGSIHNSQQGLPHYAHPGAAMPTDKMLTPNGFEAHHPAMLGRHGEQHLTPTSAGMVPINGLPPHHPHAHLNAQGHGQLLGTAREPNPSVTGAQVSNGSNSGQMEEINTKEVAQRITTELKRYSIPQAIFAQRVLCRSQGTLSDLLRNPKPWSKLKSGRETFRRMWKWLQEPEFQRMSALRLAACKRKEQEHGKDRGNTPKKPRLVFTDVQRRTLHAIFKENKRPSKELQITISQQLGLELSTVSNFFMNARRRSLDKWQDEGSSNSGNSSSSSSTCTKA
Chain of Heat shock factor protein 1 (Homo sapiens) (Q00613 whole entry, looked up): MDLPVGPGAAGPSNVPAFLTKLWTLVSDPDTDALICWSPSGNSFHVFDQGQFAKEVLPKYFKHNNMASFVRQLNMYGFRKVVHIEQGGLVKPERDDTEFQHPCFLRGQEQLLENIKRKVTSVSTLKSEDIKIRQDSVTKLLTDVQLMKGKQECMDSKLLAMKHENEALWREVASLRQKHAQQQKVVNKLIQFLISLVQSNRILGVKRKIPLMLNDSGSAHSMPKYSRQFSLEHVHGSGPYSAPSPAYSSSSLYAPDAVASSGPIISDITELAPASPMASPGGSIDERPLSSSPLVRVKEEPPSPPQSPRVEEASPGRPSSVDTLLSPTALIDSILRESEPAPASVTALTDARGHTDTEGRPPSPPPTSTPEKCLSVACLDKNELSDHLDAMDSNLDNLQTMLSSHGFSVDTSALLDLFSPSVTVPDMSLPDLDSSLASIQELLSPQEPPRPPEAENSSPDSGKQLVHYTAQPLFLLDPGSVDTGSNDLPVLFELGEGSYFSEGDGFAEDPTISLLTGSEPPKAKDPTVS
Chain of Bile acid receptor (Homo sapiens) (Q96RI1 whole entry, looked up): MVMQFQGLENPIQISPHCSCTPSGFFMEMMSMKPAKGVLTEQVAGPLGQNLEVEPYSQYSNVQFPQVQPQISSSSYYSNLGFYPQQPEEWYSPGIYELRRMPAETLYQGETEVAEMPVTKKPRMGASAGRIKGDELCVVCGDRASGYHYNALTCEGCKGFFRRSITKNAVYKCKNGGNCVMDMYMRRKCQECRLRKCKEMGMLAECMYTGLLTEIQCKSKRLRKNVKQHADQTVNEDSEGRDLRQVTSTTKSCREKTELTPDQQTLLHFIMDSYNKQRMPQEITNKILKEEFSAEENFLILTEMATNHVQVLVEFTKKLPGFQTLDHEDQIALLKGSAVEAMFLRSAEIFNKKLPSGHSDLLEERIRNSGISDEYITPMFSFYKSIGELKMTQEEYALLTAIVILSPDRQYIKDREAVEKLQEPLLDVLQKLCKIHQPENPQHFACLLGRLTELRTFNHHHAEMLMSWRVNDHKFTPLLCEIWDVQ
Chain of Signal transducer and activator of transcription 3 (Homo sapiens) (P40763 whole entry, looked up): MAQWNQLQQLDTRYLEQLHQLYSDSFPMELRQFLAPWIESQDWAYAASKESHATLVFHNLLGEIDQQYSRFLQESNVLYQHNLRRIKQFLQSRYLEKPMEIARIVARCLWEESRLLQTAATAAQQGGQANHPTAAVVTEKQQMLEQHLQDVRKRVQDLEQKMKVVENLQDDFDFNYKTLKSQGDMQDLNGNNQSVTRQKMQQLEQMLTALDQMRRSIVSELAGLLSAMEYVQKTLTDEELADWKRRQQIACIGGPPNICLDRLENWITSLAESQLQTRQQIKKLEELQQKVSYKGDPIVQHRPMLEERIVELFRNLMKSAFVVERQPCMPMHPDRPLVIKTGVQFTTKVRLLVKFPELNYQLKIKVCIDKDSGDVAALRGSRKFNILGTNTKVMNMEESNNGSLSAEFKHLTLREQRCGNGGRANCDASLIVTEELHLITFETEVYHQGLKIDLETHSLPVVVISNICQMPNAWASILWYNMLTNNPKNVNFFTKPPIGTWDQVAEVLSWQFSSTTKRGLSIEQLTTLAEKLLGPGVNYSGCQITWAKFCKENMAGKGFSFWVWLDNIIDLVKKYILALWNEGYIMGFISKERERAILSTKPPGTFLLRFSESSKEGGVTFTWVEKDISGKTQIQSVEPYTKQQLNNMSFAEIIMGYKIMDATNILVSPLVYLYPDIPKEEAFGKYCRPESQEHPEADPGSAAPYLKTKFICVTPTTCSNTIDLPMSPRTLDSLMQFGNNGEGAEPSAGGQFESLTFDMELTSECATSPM
Chain of Paired box protein Pax-6 (Homo sapiens) (P26367 whole entry, looked up): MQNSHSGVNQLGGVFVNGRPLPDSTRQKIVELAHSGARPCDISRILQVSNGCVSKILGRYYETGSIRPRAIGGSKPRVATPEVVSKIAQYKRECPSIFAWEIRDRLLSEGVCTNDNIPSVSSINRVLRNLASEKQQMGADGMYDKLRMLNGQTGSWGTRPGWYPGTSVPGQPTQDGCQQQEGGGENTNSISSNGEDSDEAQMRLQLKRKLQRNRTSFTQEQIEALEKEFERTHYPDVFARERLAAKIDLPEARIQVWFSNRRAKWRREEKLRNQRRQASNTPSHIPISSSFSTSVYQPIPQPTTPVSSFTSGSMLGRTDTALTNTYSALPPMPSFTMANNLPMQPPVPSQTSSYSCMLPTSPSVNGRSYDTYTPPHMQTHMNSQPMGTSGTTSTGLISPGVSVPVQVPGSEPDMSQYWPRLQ
Chain of Hypoxia-inducible factor 1-alpha (Homo sapiens) (Q16665 whole entry, looked up, the tested form may be a part): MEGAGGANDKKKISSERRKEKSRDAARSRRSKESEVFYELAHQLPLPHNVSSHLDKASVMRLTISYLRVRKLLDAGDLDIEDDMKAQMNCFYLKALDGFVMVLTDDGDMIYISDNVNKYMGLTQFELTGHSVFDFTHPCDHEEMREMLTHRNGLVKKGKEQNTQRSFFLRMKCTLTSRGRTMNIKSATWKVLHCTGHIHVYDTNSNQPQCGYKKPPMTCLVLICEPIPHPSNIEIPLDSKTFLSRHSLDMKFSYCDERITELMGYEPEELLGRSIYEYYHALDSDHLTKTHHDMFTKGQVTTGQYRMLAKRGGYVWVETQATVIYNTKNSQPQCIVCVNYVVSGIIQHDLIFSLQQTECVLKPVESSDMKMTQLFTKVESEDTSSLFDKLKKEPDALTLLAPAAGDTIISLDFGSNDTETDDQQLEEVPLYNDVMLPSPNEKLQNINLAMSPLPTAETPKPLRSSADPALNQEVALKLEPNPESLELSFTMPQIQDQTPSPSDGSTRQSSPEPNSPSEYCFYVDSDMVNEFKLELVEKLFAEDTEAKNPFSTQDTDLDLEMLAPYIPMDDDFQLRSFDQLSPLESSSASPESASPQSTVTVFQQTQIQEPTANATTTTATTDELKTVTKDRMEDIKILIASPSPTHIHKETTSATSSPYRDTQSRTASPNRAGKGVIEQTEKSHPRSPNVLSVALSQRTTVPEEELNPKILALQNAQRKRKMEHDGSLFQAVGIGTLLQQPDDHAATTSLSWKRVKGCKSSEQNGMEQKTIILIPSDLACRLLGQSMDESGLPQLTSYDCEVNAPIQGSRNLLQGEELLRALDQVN

What is called AC50 is the concentration at which the activity in the assay is half-maximal. `CCCCCCCCCCCCCCCCCCOS(=O)(=O)O`: the molecule was called inactive in [1], in assay [3], in assay [4], in assay [7], in assay [10] and in assay [11]. For the same molecule, the result in assay [12], in [13] and in assay [15] was inactive. Further, the AC50 was 33.4 µM (active) in [2]; 53 µM (active) in assay [5]; 54.7 µM (active) in assay [6]; 19.5 µM (active) in [8]; 54 µM (active) in [9]; 52.7 µM (active) in [14]. Also, the AC50 in [16] was 12.4 µM (active).
In the case of `O=C(O)C1CCC(C(=O)O)CC1` (centres undefined), the molecule was classed as inactive in [1], in assay [2], in assay [3], in assay [4], in [5] and in assay [6]. Besides, the molecule was called inactive in [7], in assay [8], in [9], in [17], in assay [18] and in assay [10]. Besides, the outcome in [11], in assay [12], in assay [13], in [15] and in assay [16] was inactive.
For `CCCCCCCCCCCCCC(=O)OC(C)C`, the outcome in assay [1], in assay [2], in assay [3], in assay [4], in [5] and in assay [6] was inactive. For the same molecule, the result in assay [7], in assay [8], in assay [9], in assay [17], in [10] and in assay [11] was inactive. Further, the molecule was classed as inactive in assay [19], in assay [20], in assay [12], in assay [13], in assay [14] and in assay [15]. Also, the result in assay [16] was inactive.
Regarding `C[N+](C)(C)CCCNS(=O)(=O)C(F)(F)C(F)(F)C(F)(F)C(F)(F)C(F)(F)C(F)(F)C(F)(F)C(F)(F)F`, the call in assay [1], in assay [2], in assay [3], in assay [4], in assay [5] and in assay [6] was inactive. Moreover, the call in [7], in assay [8], in assay [9], in assay [17], in assay [18] and in assay [10] was inactive. The molecule was classed as inactive in assay [12], in assay [13], in [14] and in [15]. In assay [11], the AC50 is 41.7 µM (active).
